From PubChem BioAssay (Tox21) come the findings set out here.

In test [1] the target is Thyrotropin-releasing hormone receptor (Homo sapiens) (UniProt P34981). Briefly: qHTS assay to identify small molecule agonists of the thyrotropin-releasing hormone receptor (TRHR) signaling pathway (AID 1346891; calls by dose curve;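 note: HEK293 cells expressing TRHR with calcium dye readout; series mostly up to about 58 µM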). In a few lines: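 Compounds were tested as agonists at 15 concentrations, in triplicate, on TRHR-Hek293 cells; calcium-sensitive dye fluorescence was recorded for 3 min following addition.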

The nature of test [2]: Human pregnane X receptor (PXR) small molecule agonists, qHTS cell viability counter screen (AID 1346977). Note: nearly all actives have a fitted effect of over 50% in size. An outline of the steps:
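Viability counter screen: CellTiter-Fluor signal in PXR-Luc HepG2 cells, 24hr compound exposure, 37C, 5% CO2.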

The nature of test [3]: Caspase-3/7 induction in HepG2 cells by small molecules, qHTS assay (AID 1346978). Note: nearly all actives have a fitted effect of over 15% in size. An outline of the steps: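 Wild-type HepG2 cells (2,000/well) were settled 5 h at 37 C, 5% CO2, then exposed to compounds in DMSO for 17 h. Caspase-3/7 activity was read by luminescence 30 min after adding Caspase-Glo 3/7 reagent at room temperature.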
Background: In qHTS, concentration-response curves come from the screen itself.

Test [4] is described as follows: Caspase-3/7 induction in CHO-K1 cells by small molecules, qHTS cell viability counter screen (AID 1346979). Note: nearly all actives have a fitted effect of over 35% in size. In a few lines: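 Viability readout by fluorescence (CellTiter-Fluor) on wild-type CHO-K1 cells exposed for 16hr at 37C and 5% CO2 to compounds delivered in DMSO; reagent incubated 1hr before reading.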
The nature of test [5]: Caspase-3/7 induction in CHO-K1 cells by small molecules, qHTS assay (AID 1346980). Note: nearly all actives have a fitted effect of over 15% in size. An outline of the steps: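 Wild-type cells were seeded at 1,500 per well and settled 5 hr at 37 C, 5% CO2, then exposed to DMSO-dissolved compounds for 17 hr. Caspase-Glo 3/7 reagent was added, and luminescence was read after 30min at room temperature.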
Test [6] can be described thus: Caspase-3/7 induction in HepG2 cells by small molecules, qHTS cell viability counter screen (AID 1346981). Note: series mostly up to about 92 µM; nearly all actives have a fitted effect of over 30% in size. In a few lines:
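Fluorescence read-out of live-cell protease activity (CellTiter-Fluor) after 1 hr with reagent. This was measured in the same wells as the caspase-3/7 luminescence, on HepG2 cells exposed to DMSO-dissolved compounds for 16 hr at 37 C.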

Test [7] deals with Nuclear receptor subfamily 1 group I member 2 (Homo sapiens) (UniProt O75469). Nature of the test: Human pregnane X receptor (PXR) small molecule agonists, qHTS assay (AID 1346982). Note: nearly all actives have a fitted effect of over 35% in size. Note: potency is the fitted concentration of half-maximal effect. In a few lines:
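HepG2 PXR-Luc reporter line, 5% charcoal-stripped FBS; 5 hr pre-incubation, compound (DMSO) 24 hr at 37 C/5% CO2; ONE-Glo 30 min RT; luminescence read-out.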

The target of test [8] is Cytochrome P450 2C9 (Homo sapiens) (UniProt P11712). Nature of the test: Cytochrome P450 Family 2 Subfamily C Member 9 (CYP2C9) small molecule antagonists: luciferase reporter qHTS assay (AID 1671198). Note: nearly all actives have a fitted effect of over 50% in size. Note: potency is the fitted concentration of half-maximal effect. An outline of the steps:
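CYP2C9 activity was measured with a P450-Glo proluciferin substrate. Enzyme–substrate mix was held with compound for 10 min at room temperature, then NADPH regeneration solution was added for 1 h at 37C. Luciferin product was read as luminescence.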
In general terms: In a reporter assay the amount or activity of a reporter protein is the signal.

The target in test [9] is Cytochrome P450 1A2 (Homo sapiens) (UniProt P05177). Briefly: Cytochrome P450 Family 1 Subfamily A Member 2 (CYP1A2) small molecule antagonists: luciferase reporter qHTS assay (AID 1671199). Note: nearly all actives have a fitted effect of over 50% in size. Note: potency is the fitted concentration of half-maximal effect. An outline of the steps: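 Luminescence readout (relative luminescence units) after luciferin detection reagent, 20 min RT. Preceded by 1 h room-temperature CYP1A2 reaction with NADPH regeneration solution following 10 min compound preincubation with enzyme and proluciferin substrate. Furafylline positive control.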

The target in test [10] is Voltage-gated inwardly rectifying potassium channel KCNH2 (Homo sapiens) (UniProt Q12809). Briefly: Human Ether-a-go-go-Related Gene (hERG) channel small molecule antagonists: fluorescence cell-based qHTS assay (AID 1671200).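 Note: hERG-expressing U2OS cells given a thallium stimulus after FluxOR II dye loading; series mostly up to about 77 µM; nearly all actives have a fitted effect of over 50% in size.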 An outline of the steps:
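Thallium served as the potassium surrogate; its influx into dye-loaded U2OS cells carrying the channel was measured by fluorescence over 2 min.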
Background: Block of hERG is tested as a sign of cardiac risk.

In test [11] the target is Cytochrome P450 3A4 (Homo sapiens) (UniProt P08684). Nature of the test: Cytochrome P450 Family 3 Subfamily A Member 4 (CYP3A4) small molecule antagonists: luciferase reporter qHTS assay (AID 1671201). In a few lines: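 Relative luminescence units after 20 min with luciferin detection reagent served as read-out. Beforehand, CYP3A4 turned over a proluciferin substrate for 1 h at room temperature with NADPH regeneration, following 10 min compound preincubation.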

Test [12] deals with Cytochrome P450 2D6 (Homo sapiens) (UniProt P10635). Nature of the test: Cytochrome P450 Family 2 Subfamily D Member 6 (CYP2D6) small molecule antagonists: luciferase reporter qHTS assay (AID 1671196). Note: nearly all actives have a fitted effect of over 50% in size. Note: potency is the fitted concentration of half-maximal effect. An outline of the steps: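 Luminogenic proluciferin substrate, CYP2D6 enzyme; 10 min RT preincubation with compound, NADPH regeneration system added, 1 h RT. Stop/detection reagent, 20 min RT, luminescence read (RLU). Signal proportional to CYP activity.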

The target in test [13] is Cytochrome P450 2C19 (Homo sapiens) (UniProt P33261). Nature of the test: Cytochrome P450 Family 2 Subfamily C Member 19 (CYP2C19) small molecule antagonists: luciferase reporter qHTS assay (AID 1671197). Note: nearly all actives have a fitted effect of over 65% in size. Note: potency is the fitted concentration of half-maximal effect. In a few lines:
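Inhibition of CYP2C19 was scored from loss of luminescence in a P450-Glo proluciferin substrate assay, NADPH-started and run 1 h at 37C, with ketoconazole as positive control.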

Test [14] addresses Nuclear receptor subfamily 1 group I member 2 (Rattus norvegicus) (UniProt Q9R1A7). Briefly: Rat pregnane X receptor (rPXR) activation by small molecules, qHTS assay (AID 1346983). Note: nearly all actives have a fitted effect of over 20% in size. As to conditions: rPXR luciferase reporter cells, One-Glo luminescence, 24 h; max activation: active compounds read high. In a few lines: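 Cell-based rPXR luciferase reporter assay, 2,000 cells per well, rested 5hr at 37 C before compound addition in DMSO, then 24 hr at 37 C. One-Glo reagent was added and luminescence read after 30 min at room temperature.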

The target in test [15] is Nuclear receptor subfamily 1 group I member 2 (Homo sapiens) (UniProt O75469). Nature of the test: Human pregnane X receptor (PXR) activation by small molecules, qHTS assay (AID 1346985). Note: nearly all actives have a fitted effect of over 40% in size. Note: potency is the fitted concentration of half-maximal effect. An outline of the steps: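 DPX-2 cells (HepG2 co-transfected with a PXR response element and a CYP3A4-promoter luciferase construct) were seeded at 2,000 per well, rested 5 hr at 37C, then exposed to DMSO-dissolved compounds for 24 hr. Activation was read as luciferase luminescence.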

Test [16] has the same target. Nature of the test: CYP3A4 induction through human pregnane X receptor (PXR) by small molecules, qHTS assay (AID 1346984). Note: nearly all actives have a fitted effect of over 40% in size. An outline of the steps:
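HepG2-derived DPX-2 line carrying PXR plus a CYP3A4-promoter luciferase reporter; cells plated 5 hr, compound-exposed 24 hr at 37C. CYP3A4 activity probed with 3uM (final) Luciferin-IPA for 3hr, then luciferase read after One-Glo.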

A number with no mark means an inactive call. Inconclusive results are not listed. Activity calls are given as the source filed them. Unless noted, calls come from the whole dose curve; as a rule, active = well fitted curve in the direction sought with a large enough effect in the repeat runs; inconclusive = weak or mixed curves; inactive = no such curve, though single readings can be large; an effect the other way counts as inactive or inconclusive.
% is set by controls: 0 for no effect and ±100 for the full control effect.

Chain of Cytochrome P450 2C9 (Homo sapiens) (P11712 whole entry, looked up): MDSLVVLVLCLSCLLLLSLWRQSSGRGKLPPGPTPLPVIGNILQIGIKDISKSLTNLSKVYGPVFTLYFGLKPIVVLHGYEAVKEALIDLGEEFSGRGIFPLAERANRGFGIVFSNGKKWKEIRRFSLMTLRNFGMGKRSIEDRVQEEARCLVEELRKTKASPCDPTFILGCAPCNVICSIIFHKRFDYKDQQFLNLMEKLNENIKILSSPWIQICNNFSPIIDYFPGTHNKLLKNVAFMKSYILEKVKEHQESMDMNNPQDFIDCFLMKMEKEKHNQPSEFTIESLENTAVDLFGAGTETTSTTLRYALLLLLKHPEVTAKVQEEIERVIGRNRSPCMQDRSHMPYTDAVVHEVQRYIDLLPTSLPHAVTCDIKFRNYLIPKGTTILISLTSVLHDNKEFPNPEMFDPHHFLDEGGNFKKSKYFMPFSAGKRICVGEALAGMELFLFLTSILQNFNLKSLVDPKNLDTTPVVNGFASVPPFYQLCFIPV
Chain of Cytochrome P450 2D6 (Homo sapiens) (P10635 whole entry, looked up): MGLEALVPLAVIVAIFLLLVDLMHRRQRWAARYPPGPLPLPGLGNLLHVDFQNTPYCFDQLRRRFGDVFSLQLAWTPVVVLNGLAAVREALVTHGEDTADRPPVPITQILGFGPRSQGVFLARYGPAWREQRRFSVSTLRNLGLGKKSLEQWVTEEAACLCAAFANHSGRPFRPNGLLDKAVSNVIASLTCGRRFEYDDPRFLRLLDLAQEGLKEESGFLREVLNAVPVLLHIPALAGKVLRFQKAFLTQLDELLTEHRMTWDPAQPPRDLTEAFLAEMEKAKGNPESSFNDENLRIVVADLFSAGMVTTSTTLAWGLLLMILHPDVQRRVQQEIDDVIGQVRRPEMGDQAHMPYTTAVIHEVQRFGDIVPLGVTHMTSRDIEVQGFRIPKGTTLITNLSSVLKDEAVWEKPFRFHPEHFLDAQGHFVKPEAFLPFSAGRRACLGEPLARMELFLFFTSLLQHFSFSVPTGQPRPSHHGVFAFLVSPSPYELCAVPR
Chain of Voltage-gated inwardly rectifying potassium channel KCNH2 (Homo sapiens) (Q12809 whole entry, looked up): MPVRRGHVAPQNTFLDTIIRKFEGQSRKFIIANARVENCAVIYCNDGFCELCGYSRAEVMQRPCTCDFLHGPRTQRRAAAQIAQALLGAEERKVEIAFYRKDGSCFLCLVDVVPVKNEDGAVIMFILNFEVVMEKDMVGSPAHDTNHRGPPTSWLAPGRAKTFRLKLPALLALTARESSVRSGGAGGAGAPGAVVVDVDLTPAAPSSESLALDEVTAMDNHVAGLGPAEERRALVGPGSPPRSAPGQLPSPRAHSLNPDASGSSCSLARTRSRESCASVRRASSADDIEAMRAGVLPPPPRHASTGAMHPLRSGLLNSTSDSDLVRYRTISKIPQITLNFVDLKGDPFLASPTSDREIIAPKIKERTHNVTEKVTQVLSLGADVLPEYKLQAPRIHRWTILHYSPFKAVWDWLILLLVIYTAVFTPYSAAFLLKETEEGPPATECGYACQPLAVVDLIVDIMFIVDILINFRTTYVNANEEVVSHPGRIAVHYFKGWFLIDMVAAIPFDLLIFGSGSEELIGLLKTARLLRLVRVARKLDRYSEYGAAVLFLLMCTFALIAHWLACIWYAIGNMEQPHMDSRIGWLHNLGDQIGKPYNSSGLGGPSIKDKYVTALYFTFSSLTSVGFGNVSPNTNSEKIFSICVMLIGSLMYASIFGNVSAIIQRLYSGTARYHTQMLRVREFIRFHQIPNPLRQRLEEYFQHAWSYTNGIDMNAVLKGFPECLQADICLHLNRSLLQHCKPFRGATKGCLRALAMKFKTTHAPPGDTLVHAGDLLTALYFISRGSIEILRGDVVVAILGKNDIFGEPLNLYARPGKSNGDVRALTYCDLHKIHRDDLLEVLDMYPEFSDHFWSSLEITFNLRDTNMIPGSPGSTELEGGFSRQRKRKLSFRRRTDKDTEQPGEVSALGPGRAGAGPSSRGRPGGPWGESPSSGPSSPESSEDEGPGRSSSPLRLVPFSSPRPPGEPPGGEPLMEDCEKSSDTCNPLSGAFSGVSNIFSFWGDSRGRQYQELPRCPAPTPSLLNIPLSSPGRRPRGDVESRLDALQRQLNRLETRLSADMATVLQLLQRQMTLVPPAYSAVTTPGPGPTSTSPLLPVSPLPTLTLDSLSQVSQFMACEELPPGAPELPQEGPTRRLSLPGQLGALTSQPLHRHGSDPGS
Chain of Nuclear receptor subfamily 1 group I member 2 (Homo sapiens) (O75469 whole entry, looked up): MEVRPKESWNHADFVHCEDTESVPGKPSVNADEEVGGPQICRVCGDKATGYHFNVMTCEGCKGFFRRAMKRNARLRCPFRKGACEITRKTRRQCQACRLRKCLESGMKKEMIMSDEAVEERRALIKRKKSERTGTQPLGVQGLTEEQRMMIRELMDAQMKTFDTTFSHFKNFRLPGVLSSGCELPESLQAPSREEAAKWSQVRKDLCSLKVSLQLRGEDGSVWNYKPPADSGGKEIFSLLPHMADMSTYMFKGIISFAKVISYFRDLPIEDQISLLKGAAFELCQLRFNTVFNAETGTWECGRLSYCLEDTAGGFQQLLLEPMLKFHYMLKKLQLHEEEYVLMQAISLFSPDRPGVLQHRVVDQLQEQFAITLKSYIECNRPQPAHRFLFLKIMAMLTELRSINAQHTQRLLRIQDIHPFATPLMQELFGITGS
Chain of Cytochrome P450 1A2 (Homo sapiens) (P05177 whole entry, looked up): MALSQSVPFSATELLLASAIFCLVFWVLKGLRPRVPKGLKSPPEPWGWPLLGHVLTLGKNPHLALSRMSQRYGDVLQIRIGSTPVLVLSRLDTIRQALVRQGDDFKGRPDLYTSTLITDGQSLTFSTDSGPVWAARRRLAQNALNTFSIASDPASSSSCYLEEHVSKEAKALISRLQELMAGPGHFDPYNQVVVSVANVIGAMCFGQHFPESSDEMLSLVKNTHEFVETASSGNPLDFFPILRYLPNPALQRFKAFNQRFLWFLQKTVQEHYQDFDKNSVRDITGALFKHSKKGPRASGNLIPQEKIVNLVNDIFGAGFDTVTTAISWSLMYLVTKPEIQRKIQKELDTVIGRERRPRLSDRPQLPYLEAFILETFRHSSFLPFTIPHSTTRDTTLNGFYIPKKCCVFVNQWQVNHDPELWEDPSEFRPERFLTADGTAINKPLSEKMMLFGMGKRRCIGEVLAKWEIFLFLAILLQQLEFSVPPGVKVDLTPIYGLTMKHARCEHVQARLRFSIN
Chain of Thyrotropin-releasing hormone receptor (Homo sapiens) (P34981 whole entry, looked up): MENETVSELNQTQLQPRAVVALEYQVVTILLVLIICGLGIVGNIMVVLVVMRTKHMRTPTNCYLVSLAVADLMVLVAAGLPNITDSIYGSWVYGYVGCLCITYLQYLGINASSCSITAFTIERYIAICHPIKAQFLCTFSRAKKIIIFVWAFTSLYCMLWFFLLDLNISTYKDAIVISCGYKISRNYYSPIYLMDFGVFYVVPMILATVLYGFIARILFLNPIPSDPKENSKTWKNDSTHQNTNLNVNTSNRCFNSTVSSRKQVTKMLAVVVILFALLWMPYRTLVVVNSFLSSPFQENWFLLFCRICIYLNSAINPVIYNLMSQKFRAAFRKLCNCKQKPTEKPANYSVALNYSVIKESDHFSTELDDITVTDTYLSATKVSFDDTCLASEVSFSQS
Chain of Cytochrome P450 2C19 (Homo sapiens) (P33261 whole entry, looked up): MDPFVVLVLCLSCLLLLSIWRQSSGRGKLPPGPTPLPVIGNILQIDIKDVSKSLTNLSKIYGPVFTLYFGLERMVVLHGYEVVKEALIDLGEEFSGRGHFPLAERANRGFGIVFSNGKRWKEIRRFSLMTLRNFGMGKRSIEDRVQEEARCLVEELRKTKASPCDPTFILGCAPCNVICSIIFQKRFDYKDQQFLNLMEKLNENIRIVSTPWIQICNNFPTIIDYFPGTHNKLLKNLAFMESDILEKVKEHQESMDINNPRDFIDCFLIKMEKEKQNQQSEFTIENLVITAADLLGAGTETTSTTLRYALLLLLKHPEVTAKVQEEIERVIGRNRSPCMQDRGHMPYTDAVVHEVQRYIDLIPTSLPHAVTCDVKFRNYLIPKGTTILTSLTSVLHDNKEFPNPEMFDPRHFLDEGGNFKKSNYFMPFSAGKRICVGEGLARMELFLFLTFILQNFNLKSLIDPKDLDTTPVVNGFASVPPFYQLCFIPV
Chain of Cytochrome P450 3A4 (Homo sapiens) (P08684 whole entry, looked up): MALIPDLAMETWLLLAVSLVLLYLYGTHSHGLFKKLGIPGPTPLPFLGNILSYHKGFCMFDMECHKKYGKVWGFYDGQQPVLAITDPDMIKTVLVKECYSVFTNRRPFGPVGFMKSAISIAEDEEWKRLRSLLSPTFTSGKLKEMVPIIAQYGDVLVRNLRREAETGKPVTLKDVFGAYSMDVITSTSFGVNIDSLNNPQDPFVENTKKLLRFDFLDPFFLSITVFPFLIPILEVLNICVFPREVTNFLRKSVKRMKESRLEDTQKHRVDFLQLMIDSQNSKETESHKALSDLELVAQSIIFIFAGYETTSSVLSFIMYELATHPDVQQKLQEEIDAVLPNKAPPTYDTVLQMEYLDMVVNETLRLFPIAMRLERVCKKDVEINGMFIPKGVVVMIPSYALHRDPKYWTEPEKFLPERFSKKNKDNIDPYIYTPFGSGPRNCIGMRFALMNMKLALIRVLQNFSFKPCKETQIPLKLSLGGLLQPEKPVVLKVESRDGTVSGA
Chain of Nuclear receptor subfamily 1 group I member 2 (Rattus norvegicus) (Q9R1A7 whole entry, looked up): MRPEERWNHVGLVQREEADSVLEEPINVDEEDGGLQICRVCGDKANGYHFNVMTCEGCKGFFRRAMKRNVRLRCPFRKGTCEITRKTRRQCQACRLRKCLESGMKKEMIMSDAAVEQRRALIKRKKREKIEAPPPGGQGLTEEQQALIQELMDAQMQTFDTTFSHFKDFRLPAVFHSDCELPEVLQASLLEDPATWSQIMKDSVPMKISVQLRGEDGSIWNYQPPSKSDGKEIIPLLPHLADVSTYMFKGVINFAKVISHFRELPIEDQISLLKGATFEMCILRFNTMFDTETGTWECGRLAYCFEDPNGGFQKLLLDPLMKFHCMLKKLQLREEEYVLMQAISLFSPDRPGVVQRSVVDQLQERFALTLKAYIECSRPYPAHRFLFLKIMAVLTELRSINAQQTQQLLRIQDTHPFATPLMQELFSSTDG

`CCOC(=O)/C=C/C(=O)O`: the Potency result in test [1], in test [2], in test [3], in [4], in test [6] and in test [7] was “inactive” throughout. Also, the Potency result in test [8], in test [9], in test [10] and in test [11] was “inactive” each time. Also, the result in test [5] was inactive.

`O=S1OCCO1`: the Potency entry in test [1], in test [2], in test [3], in test [4], in test [6] and in test [7] was “inactive” each time. Further, the Potency entry in [10] and in test [11] was “inactive” in each case. Besides, the result in [5] was inactive.

With `O=C(Nc1ccccc1)Nc1ccccc1`, the Potency entry in test [1], in test [2], in test [3], in test [6], in test [10] and in test [11] was “inactive” each time. In addition, in [5], the compound was classed as inactive. The Potency in test [7] was 4.88 µM (active); in test [12], 28.4 µM (active); in test [13], 4.5 µM (active); in [8] it was 22.6 µM (active); in [9], 17.9 µM (active).

On to `Cc1cc(OI)c(C(C)C)cc1-c1cc(C(C)C)c(OI)cc1C`, for which the Potency entry in test [1], in test [2], in test [3], in test [4], in [6] and in [10] was “inactive” each time. Also, the Potency entry in test [11] is “inactive”. Further, the max activation in test [14] was 0.407%. The Potency in [15] was 15.8 µM (active); in test [13] it was 8.71 µM (active); in test [8], 17.4 µM (active).

As to `C[Si]1(C)O[Si](C)(C)O[Si](C)(C)O1`, the Potency entry in test [1], in test [2], in test [3], in [4], in test [7] and in test [12] was “inactive” throughout. In addition, the Potency result in test [13], in test [8], in test [10] and in [11] was “inactive” throughout. The result in test [5] was inactive.

With `NC(=O)Nc1ccc(Cl)c(Cl)c1`, the Potency result in test [1], in test [2], in [3], in [4], in test [6] and in [10] was “inactive” throughout. Moreover, the Potency result in test [11] was “inactive”. Moreover, the Potency is 48.4 µM (active) in [7] and 8.91 µM (active) in test [9].

As to `O=C(O)Cc1ccc(-c2ccccc2)cc1`, the Potency result in test [1], in test [2], in test [3], in test [4], in [6] and in [7] was “inactive” throughout. In addition, the Potency result in [16], in test [15], in test [12], in [9] and in test [10] was “inactive” throughout. Besides, the max activation in test [14] is -2.71%.

For `Cc1cc(C(=C2C=CC(=Nc3ccc(S(=O)(=O)O)cc3S(=O)(=O)O)C=C2)c2ccc(Nc3ccc(S(=O)(=O)O)cc3)cc2)ccc1N`, the Potency entry in [1], in test [2], in [3], in [4], in test [7] and in test [10] was “inactive” in each case. Also, the compound was classed as inactive in [5].

With `COC(=O)c1cc(Cl)ccc1NS(=O)(=O)C(F)(F)F`, the Potency entry in test [1], in test [2], in test [3], in [4], in [7] and in test [12] was “inactive” each time. For the same compound, the Potency entry in test [13], in test [8], in test [10] and in [11] was “inactive” in each case. In addition, the Potency in [9] was 0.55 µM (active).

Consider `CCCCCCCCSCCO`, for which the Potency entry in [1], in [2], in [3], in test [4], in [7] and in test [12] was “inactive” throughout. The Potency entry in [10] and in [11] was “inactive” in each case. Moreover, the outcome in [5] was inactive. The Potency is 20 µM (active) in test [13] and 44.8 µM (active) in test [8].

Consider `NCC1CCCC(CN)C1` (centres undefined), for which the Potency entry in [1], in [2], in test [3], in test [4], in [13] and in [8] was “inactive” throughout. Moreover, the Potency entry in test [9], in [10] and in [11] was “inactive” throughout. Moreover, in test [5], the outcome was inactive.
